# Assay results: ChEMBL document CHEMBL3988442, “University of Dundee, Small-Polar-MMV Screening Library” (2021)
# In all, about 48,000 compounds went through this assay and about 13,000 (27%) showed an effect of 50% or more. The list shows a part of the results.
# System: Wolbachia pipientis
# Assay: Anti-Wolbachia Cell-Based Screen
# Assay type: functional
# Set-up: scale not given: in the data most compounds retested in dose-response had high values
# Conditions: 5 µM
row,Compound,Percent Effect [%]
1,COc1ccc(CNC(=O)CNc2cc3c(cc2Cl)OCCCO3)cc1,0.3306
2,COCC1c2nnn(CC3CC3)c2CCN1C(=O)c1cnccn1 (configuration not stated),-15.7
3,CCN(CC)C(=O)[C@@H]1C[C@H](n2cc(-c3ccccn3)nn2)CN1,-5.115
4,Cc1cnn(CC(=O)N2CCC(c3ccn4nccc4n3)CC2)c1,130
5,COc1ccc(NC(=O)NC(C)Cn2cccn2)cn1 (configuration not stated),-4.158
6,Cc1ccc(NC2COC3(CCN(CC(C)C)CC3)C2)nn1.O=C(O)C(F)(F)F (configuration not stated),-1.394
7,Cn1nc(C#N)c2c1CN(C(=O)c1ccco1)CCC2,-2.9
8,CCO[C@@H]1C[C@H]2CN(Cc3ccc(C)o3)CCN2C1.O=C(O)C(F)(F)F.O=C(O)C(F)(F)F,-6.795
9,COc1ccnc(N2CCc3ccc(OC(F)F)cc3C2)n1,18.95
10,O=C(CNC(=O)C1CC1)NCC1CCCC1,-13.86
11,COc1cc(C(=O)N(C)C(C)Cc2cc(C)ccn2)ccn1 (configuration not stated),-2.709
12,Cc1nc(CN2C(=O)COC3(CCN(CC4CC4)CC3)C2C)cs1.O=C(O)C(F)(F)F (configuration not stated),98.79
13,CCN(Cc1ccc(CN(C)C)cc1)C(=O)c1ccncc1O,4.477
14,CC(C)Cc1cc(NC(=O)c2ccncc2)n(C)n1,97.89
15,Cn1ccnc1CN1C(=O)CO[C@H]2CN(Cc3ccc(F)c(F)c3)C[C@H]21,5.068
16,CC(=O)N1CCCC(c2nccnc2-c2ccc(CO)cc2)C1 (configuration not stated),179.5
17,COc1ccccc1OCCCN1C(=O)CCNC1=O,100.1999
18,CCOCC1CN(C(=O)COc2ccccc2)Cc2cn(C)nc21 (configuration not stated),-5.674
19,CN(C)C(=O)[C@@H]1CCO[C@@H]2CCN(c3ncccn3)C[C@@H]21.O=C(O)C(F)(F)F,0.2661
20,CSCC1CCN(C(=O)c2ccccc2NCc2cccnc2)C1 (configuration not stated),46.56
21,O=C(NCC1CCN(CCc2ccccc2)C1)c1c(F)cccc1F (configuration not stated),-12.95
22,O=C(CN1CCS(=O)(=O)CC1)Nc1ccc(N2CCCC2)nc1,0.8889
23,Cc1ccccc1CN1CCN(CC(=O)Nc2cccnc2)CC1,7.585
24,Cc1cc(CN2CCN(CCOc3cccc(C#N)c3)CC2)no1,-1.661

row,Compound,Percent Effect [%]
1,CC(C)c1nnc2n1CCN(CC(=O)N1CCc3ccccc3C1)C2,2.244
2,CC1CCN(C(=O)c2cn(-c3cc(N4CCSCC4)ncn3)cn2)CC1,12.42
3,Cc1cccc(CN2CCc3ncnc(N4CCN(C)CC4)c3CC2)n1.O=C(O)C(F)(F)F.O=C(O)C(F)(F)F,101.7
4,O=C(C1CCCCC1)N1CCN(Cc2nc(-c3ccco3)no2)CC1,98.36
5,NC(=O)Nc1cc(Br)cnc1OCC(F)(F)F,3.483
6,Cc1ccc(F)cc1S(=O)(=O)NCc1cccc(C(=O)N2CCCC2)c1,74.77
7,COc1ccc(CN2C[C@@H]3OCC(=O)N(Cc4nccn4C)[C@@H]3C2)cc1,-2.723
8,CCOCCN1CCN(c2ccc(C#N)cn2)CC1CC (configuration not stated),137.2
9,COCCN(C)C(=O)c1nc2c(s1)CCCN2C(=O)C1CC1,11.31
10,O=C(Nc1ccc(Cl)cn1)c1cncc(C2CCNCC2)n1,119.3
11,COCC(=O)N1CCCCC1c1nc(C)c2c(n1)N(C1CC1)C(=O)CC2 (configuration not stated),63.67
12,Cn1cc(Br)c(=O)c(NS(=O)(=O)c2cc(F)ccc2Cl)c1,-8.345
13,COCC1COCCC12CCN(C(=O)CCOc1ccccc1)CC2 (configuration not stated),9.795
14,CCNC(=O)CN(CC)C(=O)c1cccc(Nc2cnn(C)c2)c1,-0.2175
15,CCOCCC(=O)N1CCCN(Cc2csc(CC)n2)CC1,-3.622
16,CN(C)C(=O)CCS(=O)(=O)Cc1cc(Cl)c2c(c1)OCCO2,3.114
17,COC(=O)Cn1cccc(S(=O)(=O)N2CCC(C)CC2)c1=O,3.954
18,O=C(c1cnccn1)N1CCC(Cc2cnc3[nH]ccc3c2)CC1,109.1
19,CCOc1ccc(CN2CC[C@@](C)(O)[C@@H](Cc3ccccc3)C2)cn1,4.384
20,Cn1ncc2c(N[C@@H]3CS(=O)(=O)C[C@H]3O)nc(C(C)(C)C)nc21,-3.65
21,Cc1nc(C)n(CC2CCCN2CC(=O)NCCc2ccccc2)n1 (configuration not stated),5.202
22,O=C(NCCNc1ccc(C(F)(F)F)cn1)c1ccoc1,28.2
23,O=C(c1cnc(C2CC2)s1)N1CCCC(n2cccn2)C1 (configuration not stated),6.794
24,Cc1cc(N(C)C)nc(C2(C)CCCNC2)n1 (configuration not stated),102.5

row,Compound,Percent Effect [%]
1,CCC(=O)N1CCC(c2nc(N3CCCCC3)ncc2S(C)(=O)=O)CC1,129
2,CC(C(=O)NC(C)(C)C)S(=O)(=O)Cc1noc(C(C)(C)C)n1 (configuration not stated),3.309
3,NC(=O)C(Cc1ccccc1)NS(=O)(=O)Cc1ccccc1F (configuration not stated),-4.164
4,COc1c(C)cnc(CN(C)C(=O)c2ccccn2)c1C,13.08
5,CCOc1ccc(CN2CCCC(c3nn(C)c(=O)n3CC)C2)cn1 (configuration not stated),24.07
6,Cc1ccc(F)cc1C(=O)OCC1CCCN1C(N)=O (configuration not stated),7.06
7,O=C(c1sccc1C1CC1)N1CCN(Cc2cscn2)CC1,132.1
8,Cc1cccc(N2CCCC3(C2)CN(c2nncs2)CCO3)c1 (configuration not stated),-21.39
9,O=C(c1ccc(Br)s1)N1CCN(Cc2ccc(OC(F)(F)F)cc2)CC1,-12.95
10,CCCC(C(=O)NC1CCN(S(C)(=O)=O)CC1)n1cccc1 (configuration not stated),-3.816
11,Cc1cccnc1C(=O)N1CCCC(c2[nH]ncc2S(C)(=O)=O)C1 (configuration not stated),-6.313
12,CC(=O)Nc1nc(CN2CCCC2Cn2cccn2)cs1 (configuration not stated),-22.51
13,O=C(c1cccc(NCCO)c1)N1CCOCC1,0.9463
14,Cc1cccc(COC2COC3(CCN(S(C)(=O)=O)CC3)C2)n1.O=C(O)C(F)(F)F (configuration not stated),2.01
15,CC1(C)CN(CC(O)C(C)(C)C)C(=O)CN(C(=O)c2ccccc2)C1 (configuration not stated),117.8
16,CC(=O)NS(=O)(=O)c1ccc2c(c1)N(C)CCC2,-0.0475
17,COCc1cc(CNC(=O)c2c(C)cc(C)[nH]c2=O)n[nH]1,-6.309
18,COc1ccc(CNC(=O)Cc2csc(C(C)=O)c2)cc1,2.837
19,Cc1nc2ccccc2n1Cc1cc(C(=O)NC2CCOC2)no1 (configuration not stated),107.5
20,Cc1ccc(-n2cc(CN3CCN(C)[C@@H]4CS(=O)(=O)C[C@@H]43)cn2)cc1,6.274
21,CSc1ccc(NC(=O)Cc2cccc(O)c2)nc1,-26.55
22,O=C(Cn1cnc(-c2ccccc2)cc1=O)Nc1ccncc1,13.41
23,Cc1[nH]ccc1C(=O)NCC1CC(=O)N(CCc2ccccc2)C1 (configuration not stated),5.345
24,COc1cc(CNCc2ccc(C(C)O)cc2)cc2c1OCO2 (configuration not stated),0.7709

row,Compound,Percent Effect [%]
1,CC(C)=CCC1(C(=O)O)CCCN(c2ccnc(C)n2)C1 (configuration not stated),-9.118
2,Cc1nc(CN2CCCC(N(C)c3cnc4ccccc4n3)C2)no1 (configuration not stated),-0.8744
3,O=C(c1ncncc1Cl)N1CCN(c2ccc(Cl)cc2)CC1,-23.14
4,CN(C)c1cccc(C2CCN(c3ncccn3)CC2)n1,105.5
5,Cc1csc(C2CCCN(C(=O)c3cnn4ccc(C)nc34)C2)n1 (configuration not stated),-3.808
6,COC1CCN(CCNC(=O)NC(C)c2cccc(Cl)c2)CC1 (configuration not stated),14.59
7,CCOCC(=O)N1CC[C@H]2OCC[C@@]2(COc2ncccc2F)C1.O=C(O)C(F)(F)F,-3.289
8,CN1C[C@@H](NC(=O)c2cc(F)cc(F)c2)C[C@H]1C(=O)NCc1ncc[nH]1,4.795
9,CCn1ccnc1CN1CCN(CCOc2cccc(C#N)c2)CC1,-6.749
10,CNC(=O)c1csc(-c2ccoc2)n1,6.478
11,O=S1(=O)CCC(c2nc(-c3cccc(Br)c3)no2)C1 (configuration not stated),-8.148
12,COc1ccc(C(=O)N2CCCC3(CCCC(=O)N3C)C2)cc1 (configuration not stated),91.19
13,CN(C)C(=O)CS(=O)(=O)Cc1cc(Cl)c2c(c1)OCCO2,128.9
14,Cc1cc(C(=O)N2CCCC3(COCCN(c4ncccn4)C3)C2)[nH]n1.O=C(O)C(F)(F)F.O=C(O)C(F)(F)F (configuration not stated),-11.88
15,Cc1ccoc1C(=O)N1C[C@@H]2COC[C@]2(COCc2cccnc2)C1.O=C(O)C(F)(F)F,-8.448
16,O=C(c1cccnc1SCc1ccccc1)N1CC[C@@H](O)C1,159.2
17,COC(=O)c1cc(NC2CCN(CC(F)(F)F)C2=O)ccc1C (configuration not stated),1.107
18,Cn1cc(CN2CC[C@H]3C[C@@H](c4nc(C5CC5)cs4)O[C@@H]3C2)cn1,-0.3412
19,Cc1ocnc1C(=O)N(C)[C@@H]1CCC[C@@H](N2CCCC2)[C@@H]1O,115.9
20,CN(CCS(=O)(=O)c1cc(Cl)ccc1Cl)CC(=O)Nc1cccc(F)c1,-24.13
21,Cc1noc(C)c1CC(=O)NCC(C)N1CCOCC1 (configuration not stated),8.973
22,O=C(O)C(F)(F)F.O=C(c1ccc(F)cc1)N1C[C@@H]2OCCN(c3ncccn3)[C@@H]2C1,-10.32
23,CNC(=O)C1CCC(NC(=O)c2cc(C3CC3)n(C(C)(C)C)n2)CC1 (configuration not stated),117.3
24,c1csc(-c2nc(CN3CCOC(Cn4cncn4)C3)co2)c1 (configuration not stated),1.427

row,Compound,Percent Effect [%]
1,CCOCC(O)CN1CCN(C(=O)c2ccccc2Cl)CC1 (configuration not stated),-0.07038
2,NCc1cnn(-c2ccccc2C(=O)NCCCn2ccnc2)c1,-6.38
3,COCCOC1CCN(C(C(=O)O)c2c(Cl)cccc2OC)CC1 (configuration not stated),87.97
4,Cc1ccc(C(=O)N2CCN(c3ncnc4nc(N)ccc34)CC2)cc1,-17.64
5,CCn1c(C)nnc1CN(C)C1CCN(Cc2cnc(C)cn2)C1 (configuration not stated),-10.08
6,CC(O)CN1CCC(CNCc2cccc(OC(C)C)c2)CC1 (configuration not stated),-7.306
7,COCCCn1c(CN2CCCC(O)C2)cnc1S(=O)(=O)C1CCCC1 (configuration not stated),-2.252
8,COCC1CN(S(=O)(=O)c2ccc(C)cc2)Cc2c1cnn2C.O=C(O)C(F)(F)F (configuration not stated),14.09
9,Cc1cc(C)c2nc(CN3CCOC(CCO)C3)cc(O)c2c1 (configuration not stated),-3.808
10,O=C(O)C(F)(F)F.O=C(c1cocn1)N1CC[C@H]2OCC[C@@]2(COc2ncccc2F)C1,4.073
11,CCOCC(O)CN1CCN(C(=O)c2cc(C)ccc2F)CC1 (configuration not stated),114.4
12,CCc1c(C)[nH]c(C(C)(N)CC)nc1=O.Cl (configuration not stated),22.39
13,COCCN1C(=O)CO[C@H]2CN(Cc3cccc(OC)c3F)C[C@@H]21,149.6
14,CC(=O)N1CCC(Oc2ccc(Cl)cc2C(=O)N2CCCO2)CC1,5.175
15,Cc1ccc(CN2CCC3(CC2)NC(=O)CC3c2ccccc2)s1.O=C(O)C(F)(F)F (configuration not stated),95.7
16,CC(C)(C)OC(=O)N1CCC(C(=O)NCCNc2ncccn2)CC1,98.46
17,CCN(Cc1ccncc1)c1nc(C)nc2oc(C)nc12,-65.89
18,Cc1nc(CCC(=O)NCC(N)=O)cc(C2CCNCC2)n1,128.9
19,CN(C)c1ncccc1CNC(=O)N1CCCC1c1ccsc1 (configuration not stated),-3.064
20,CCNc1ncc(C(=O)N(C)Cc2nc3ccccc3n2C)cn1,-2.006
21,CC(O)CN1CCN(C(=O)c2ccc(N(C)C)nn2)CC1 (configuration not stated),2.216
